Test results published in PubChem BioAssay AID743314 (Broad Institute, 2014).
Measured potencies and affinities stand elsewhere. Records with an inconclusive call do not appear. Activity calls are given as the source filed them.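 Rule for the calls: active = fitted half-maximal concentration no higher than twice the top tested dose, in every repeat run; inconclusive = repeat runs disagree, poor fit, or flat partial inhibition; inactive = the rest.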

target: Endoplasmic reticulum aminopeptidase 1 (Homo sapiens) (UniProt Q9NZ08); experiment: ERAP1 aminopeptidase inhibitors, dose response, biochemical, cherry-pick, set 2, plate reader (AID 743314); conditions: Recombinant ERAP1, Leu-AMC fluorescence, 60 min; series mostly up to 11 µM;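 note: 0% = neutral control wells and -100% = L-leucinethiol positive control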
Sequence (Q9NZ08 whole entry, looked up): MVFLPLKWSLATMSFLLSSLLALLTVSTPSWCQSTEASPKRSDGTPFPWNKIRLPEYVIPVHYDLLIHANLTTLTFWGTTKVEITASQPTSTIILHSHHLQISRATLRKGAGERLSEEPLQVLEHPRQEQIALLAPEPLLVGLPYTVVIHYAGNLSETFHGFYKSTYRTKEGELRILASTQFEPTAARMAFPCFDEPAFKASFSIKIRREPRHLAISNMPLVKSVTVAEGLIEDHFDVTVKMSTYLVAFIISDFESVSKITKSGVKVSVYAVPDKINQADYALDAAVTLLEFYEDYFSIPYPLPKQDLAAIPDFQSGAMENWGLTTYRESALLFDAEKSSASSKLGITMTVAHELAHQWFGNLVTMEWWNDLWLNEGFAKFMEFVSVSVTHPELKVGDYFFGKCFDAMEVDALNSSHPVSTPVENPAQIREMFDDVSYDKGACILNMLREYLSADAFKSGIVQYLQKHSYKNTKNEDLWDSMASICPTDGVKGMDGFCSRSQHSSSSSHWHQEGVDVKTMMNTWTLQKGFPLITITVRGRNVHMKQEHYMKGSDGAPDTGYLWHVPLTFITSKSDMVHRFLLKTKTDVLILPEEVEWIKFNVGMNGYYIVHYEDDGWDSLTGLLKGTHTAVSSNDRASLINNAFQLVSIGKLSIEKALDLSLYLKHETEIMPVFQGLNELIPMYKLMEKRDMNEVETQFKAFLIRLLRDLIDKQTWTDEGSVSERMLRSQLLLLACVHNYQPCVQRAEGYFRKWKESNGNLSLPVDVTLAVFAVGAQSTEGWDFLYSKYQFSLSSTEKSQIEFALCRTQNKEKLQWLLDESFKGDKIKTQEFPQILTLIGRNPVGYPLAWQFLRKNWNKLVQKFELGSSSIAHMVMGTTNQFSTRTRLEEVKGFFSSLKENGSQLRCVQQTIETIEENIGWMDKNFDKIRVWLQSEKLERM

outcome, inactive:
CN1CCN(S(=O)(=O)c2ccc(C3CCCCC3)cc2)CC1
CN1[C@H](C(=O)N2CCCCC2)[C@@H](CO)[C@@H]2Cn3c(ccc(/C=C/c4ccccc4)c3=O)[C@@H]21
C/C=C/c1ccc([C@H]2[C@@H](CO)N(CC3CCOCC3)C23CN(S(=O)(=O)CC)C3)cc1
Cc1[nH]c2ccccc2c1C(=O)CN1C(=O)C(=O)N(Cc2ccco2)C1=O
CCCNC(=O)C[C@H]1CC[C@@H]2[C@H](COC[C@H](O)CN2C(=O)Nc2cccc(Cl)c2)O1
COc1ccc(CN(C)C[C@@H]2Oc3c(NC(=O)NC4CCCCC4)cccc3C(=O)N([C@@H](C)CO)C[C@@H]2C)cc1
CCc1ccc(NS(=O)(=O)c2ccc(C)c(C(=O)N3CCOCC3)c2)cc1
N#Cc1c(N)n(CCNC(=O)c2ccccc2)c2nc3ccccc3nc12
Cc1ccc(-c2cc(C(=O)N3CCCC3)c3ccccc3n2)s1

Activity change, negative = inhibition, inactive:
COc1ccc(C(=O)O)cc1S(=O)(=O)Nc1cc(C(F)(F)F)ccc1N1CCCCC1 239% [at 2.6 µM]
